Source: PubChem BioAssay
Rows were chosen to be rich in hits. Some 2.3% of all compounds tested hit in one or more screens of this group.
MCL1-BIM inh: inhibitors of human MCL1 binding to BIM-BH3 peptide; Q07820; GST-MCL1 / FITC-Bim-BH3 fluorescence polarization; inhibition, % at 10.9 µM; hit rate 0.68% among 320,000; AID 2057;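 active = inhibition above the mean inhibition of all tested compounds plus 3 SD, set per campaign, cut at about 40% in these data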;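 note: higher means more loss of mP so more displacement of Bim peptide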
Mcl-1 Bim block: disrupts Bim peptide binding to human Mcl-1 | Q07820 | Bead-based flow cytometry, Bim peptide-Mcl-1 binding | inhibition, % at 10 µM | hit rate 0.1% among 190,000 | AID 1009; in the data active = inhibition above about 40%
Mcl1 Bid PPI: Mcl-1/Bid interaction inhibition. Q07820. TR-FRET Mcl-1/Bid-Dy647 peptide binding, 1536-well. inhibition, % at 21.7 µM. hit rate 0.97% among 220,000;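 active = compounds that cut the binding signal by more than half at the single screening dose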;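 note: His-tagged Mcl-1 with europium anti-His antibody binding Bid BH3 peptide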
Mcl1-Noxa inh: disrupts binding of human Mcl-1 to Noxa peptide | Q07820 | inhibition, % at 21.7 µM | AID 1022 | TR-FRET Mcl-1/Noxa peptide binding, 2 h | hit rate 1.5% among 220,000;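 active = compounds that cut the protein-peptide binding signal by more than 50% relative to plate controls in a single-dose test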;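 note: His-tagged Mcl-1 with rhodamine Noxa BH3 peptide and terbium anti-His antibody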
Bcl-xL primary: inhibitors of human Bcl-xL; Q07817; GST-Bcl-xL / FITC-Bim BH3 peptide fluorescence polarization; inhibition, % at 10.9 µM; hit rate 0.7% among 320,000;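 active = inhibition above the mean of all tested compounds plus 3 SD, cutoff set per campaign, cut at about 30% in these data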;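 note: inhibitors lower millipolarization by displacing the labeled peptide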
GLD-1 TGE inh: GLD-1-TGE RNA interaction inhibition (C. elegans); hit rate 0.44% among 320,000; Q17339; inhibition, % at 5.96 µM; purified GLD-1 + fluorescein TGE RNA, fluorescence polarization; AID 2280;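 active = percent inhibition above a per-plate cutoff, the plate mean of test compounds plus 3 SD, cut at about 30% in these data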
Target sequence (Q17339 whole entry, looked up): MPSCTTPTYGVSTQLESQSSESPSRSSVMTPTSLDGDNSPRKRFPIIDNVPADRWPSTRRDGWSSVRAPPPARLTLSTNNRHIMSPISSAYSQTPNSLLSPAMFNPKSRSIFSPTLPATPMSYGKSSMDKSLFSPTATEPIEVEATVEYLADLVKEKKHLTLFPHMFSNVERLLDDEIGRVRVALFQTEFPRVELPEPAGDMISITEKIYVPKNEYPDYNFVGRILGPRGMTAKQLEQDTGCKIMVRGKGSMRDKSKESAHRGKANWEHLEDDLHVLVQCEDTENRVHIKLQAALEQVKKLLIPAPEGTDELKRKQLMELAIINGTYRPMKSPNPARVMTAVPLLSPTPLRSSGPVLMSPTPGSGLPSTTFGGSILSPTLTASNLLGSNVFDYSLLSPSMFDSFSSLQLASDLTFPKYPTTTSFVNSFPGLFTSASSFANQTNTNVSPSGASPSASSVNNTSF
Numbers stand for hits; i = inactive; nt = no result given.

SMILES	MCL1-BIM inh	Mcl-1 Bim block	Mcl1 Bid PPI	Mcl1-Noxa inh	Bcl-xL primary	GLD-1 TGE inh
Cc1cc2oc(C(=O)Nc3ccc(S(=O)(=O)Nc4nccs4)cc3)cc(=O)c2cc1Cl	i	i	i	62	i	i
CC(C)N1C(=S)SC(C)(C)C1n1oc(=O)n(-c2cccc(Cl)c2)c1=O (configuration not stated)	i	i	i	i	129	i
Cc1c(C(=O)OCC(C)C)[nH]c2c1C(=O)CC(c1ccco1)C2 (configuration not stated)	i	i	i	i	i	i
CC(=O)c1ccc(-n2nnnc2SCC(=O)Nc2sc(C)c(C)c2C#N)cc1	i	i	57	65	i	i
O=[N+]([O-])c1ccccc1CN1CCN(Cc2ccccn2)CC1	i	i	59.2	i	i	i
CCN(CC)c1ccc(S(=O)(=O)N2CCOCC2)cc1NC(=O)CSc1n[nH]c(N)n1	i	nt	i	i	i	i
Cc1csc2ncnc(N3CCN(C(=S)Nc4ccc(F)cc4F)CC3)c12	i	nt	89.7	i	i	i
O=[N+]([O-])c1cc(Oc2cccnc2)cc([N+](=O)[O-])c1	i	i	i	i	i	i
N#C/C(=C(/O)CN1CCN(c2ccccc2F)CC1)c1nc(-c2ccccc2)cs1	i	46.0	i	i	i	i
Nc1ccc(S(=O)(=O)Nc2nccc(/C=C/c3cccc(Br)c3)n2)cc1	i	nt	nt	nt	i	i
CCCCOC(=O)Nc1ccc(C(N)=O)cc1	i	i	i	i	i	i
Cc1cc(/C=N/NC(=O)COc2cccc3cccnc23)c(C)n1-c1ccc(O)cc1	i	i	i	72	i	i
O=C(O)c1cccc(NC(=O)c2ccc3c(c2)C(=O)N(C2CCCCC2)C3=O)c1	i	nt	nt	nt	i	i
CC1(OC(=O)C2CCCC2)C(=O)C=C2C=C(c3ccsc3)N(CC3CC3)C=C2C1=O (configuration not stated)	i	nt	i	i	i	i
N#Cc1nc(COc2ccc(F)cc2)oc1N1CCN(Cc2ccccc2)CC1	i	i	76.8	i	i	i
O=c1c(-c2cnn(-c3ccccc3)c2)coc2cc(O)ccc12	i	i	i	57.4	i	i
Cc1cc(C(=O)COC(=O)c2ccc3c(c2)OCO3)c(C)n1CC1CCCO1 (configuration not stated)	i	i	i	i	i	i
O=C1CCCC2=C1C(c1ccccc1)C1C(=O)c3ccccc3C1=N2 (configuration not stated)	i	i	i	58.3	i	i
C=C(C)C(=O)Nc1cccc(C2=NOC3(C2)C[C@@H](C(N)=O)N(C(=O)C2(C)CC2)C3)c1 (some centres not stated)	i	nt	i	60.5	i	i
CC1CCC(=O)N(CCC#N)CC1 (configuration not stated)	i	nt	nt	nt	i	i
COC(=O)C1=CC(C(=O)c2cccs2)=NN(c2ccc(OC)cc2)C1C(=O)OC (configuration not stated)	i	i	i	i	i	i
O=C1/C(=C/c2cccnc2)SC(=S)N1c1ccccc1	i	i	i	i	i	i
CSc1ccc(C2Nc3cccc4cccc(c34)N2)cc1	i	nt	nt	nt	i	i
COc1cc(/C=N/NC(=O)CN(Cc2ccccc2)S(=O)(=O)c2ccc3c(c2)OCCO3)ccc1O	i	i	i	i	i	i
COC(=O)c1cn(C(=O)c2cc(Cl)ccc2Cl)c2ccccc12	i	nt	nt	nt	i	i
SMILES	MCL1-BIM inh	Mcl-1 Bim block	Mcl1 Bid PPI	Mcl1-Noxa inh	Bcl-xL primary	GLD-1 TGE inh
COc1cc2[nH]c(=S)nc(Nc3ccc(NC(C)=O)cc3)c2cc1OC	i	i	i	78	i	i
Oc1ccc(/C=N/NC(=S)Nc2cccnc2)c(O)c1O	nt	nt	i	102	nt	nt
O=C(NCC1CC1)c1ccc2c(c1)S(=O)(=O)c1cc(Cl)ccc1C2=O	i	nt	nt	nt	i	i
O=C(Nc1nnc(-c2ccco2)s1)C1CCCCC1	i	i	55.9	i	i	i
CN(C)CCOc1ccc(C(C)(C)c2ccccc2)cc1	i	i	65	i	i	i
O=C1Nc2ccc(F)cc2C12OCCO2	i	nt	nt	nt	i	i
Cc1cc(=O)oc2cc(OCc3ccc(C(=O)OCC(=O)Nc4ccc(N(C)C)cc4)cc3)ccc12	nt	i	92	96	nt	nt
N#Cc1c(N2CCN(c3ccc(F)cc3)CC2)nc(N)c2c(N)nc3c(c12)CC(=O)N3C1CC1	nt	i	i	55	nt	nt
O=C(O)Cc1sc(Nc2ccc(F)cc2)nc1-c1cccs1	i	i	i	53	i	i
Cc1ccc(C(=O)N2CCN(S(=O)(=O)c3ccc(C(C)C)cc3)CC2)s1	i	nt	nt	nt	i	i
c1ccc(-c2ccc3ccccc3n2)cc1	i	nt	nt	nt	i	i
Cc1c(Cl)cnc(NC(=O)COC(=O)CCS(=O)(=O)c2ccccc2)c1Cl	i	i	i	i	i	i
COc1ccc(CCNC(=O)C(C)n2nc(C)n3c(cc4occc43)c2=O)cc1OC (configuration not stated)	i	nt	nt	nt	i	i
CCCOc1ccc(/C=C/c2c([N+](=O)[O-])c(=O)n(C)c(=O)n2C)cc1	i	nt	nt	nt	i	i
Cc1cccc(C2C3=C(Nc4[nH]n(-c5ccccc5)c(=O)c42)c2ccccc2C3=O)c1 (configuration not stated)	nt	i	i	65.2	nt	nt
Cc1cc(C)c2oc(C(=O)Nc3ccc(S(=O)(=O)Nc4nccs4)cc3)cc(=O)c2c1	i	nt	i	83	i	i
COc1cccc(C2=CC(c3ccccc3)n3ncnc3N2)c1 (configuration not stated)	41.1	i	i	i	39.0	50.5
N#C/C(=C\c1ccccc1[N+](=O)[O-])C(=O)NC1CCCCC1	i	i	i	i	31	i
COc1ccc(S(=O)(=O)NNc2nc(C)cc(C)n2)cc1[N+](=O)[O-]	i	nt	nt	nt	i	i
COc1ccccc1C(=O)C1CCCN(C(=O)CN2CCCCC2=O)C1 (configuration not stated)	i	i	i	i	i	i
CCOC(=O)c1cc(-c2ccccc2)n(CC(=O)N2CCCC2)c1C	i	i	93.7	i	i	i
Oc1ccccc1-c1cc(-c2ccco2)[nH]n1	i	i	i	i	i	i
COc1cc(/C=N/NC(=O)CN(Cc2ccco2)S(=O)(=O)c2ccccc2)ccc1O	i	45.0	i	i	i	i
CN(Cc1ccccc1)C(=O)C1CCN(S(=O)(=O)c2cccc3nsnc23)CC1	i	nt	nt	nt	i	i
CCOC(=O)c1nnn(-c2nonc2N)c1CSc1ccccc1	i	i	52.0	i	i	i
O=C(Cn1nc2ccccc2n1)N/N=C/c1cc(Cl)cc([N+](=O)[O-])c1O	nt	i	i	i	nt	nt
CSc1ccc(CCCCCCOC(=O)C(C)(C)C)cc1	i	nt	nt	nt	i	i
CC(C)(C)n1nnnc1C(c1cccnc1)N1CCN(c2cccc(C(F)(F)F)c2)CC1 (configuration not stated)	i	i	58	i	i	i
COCCOC(=O)c1[nH]c2c(c1C)C(=O)CC(c1ccccc1)C2 (configuration not stated)	i	i	i	i	i	i
CC(C)Cn1c(N)c(C(=O)COC(=O)C2Cc3ccccc3CN2S(C)(=O)=O)c(=O)n(C)c1=O (configuration not stated)	i	nt	nt	nt	i	i
